Test results reported in PubChem BioAssay (Tox21).
Records with an inconclusive call do not appear. A call without a number means that no potency is given here. Activity calls are given as the source filed them. Calls come from the whole dose curve; as a rule, active = well fitted inhibition curve with a large enough effect in the signal ratio in the repeat runs (not every such curve was filed as active); inconclusive = weak or mixed curves, or effect the other way; inactive = no such curve, though single readings can be large or run the other way; the % refers to the signal ratio.

biological target: Bile acid receptor (Homo sapiens) (UniProt Q96RI1); assay: qHTS assay to identify small molecule antagonists of the farnesoid-X-receptor (FXR) signaling pathway (AID 743217); conditions: HEK293T FXR-UAS-bla, beta-lactamase ratio, CDCA-stimulated, 16 h; series mostly up to 62.6 µM
Outline: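 FRET fluorescence after 2 h room-temperature LiveBLAzer loading gives the readout. Prior step: FXR-bla HEK 293T cells, seeded and incubated 5 h, received test compounds plus 50 uM final CDCA for 16 h at 37 °C.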

Sequence of Bile acid receptor (Homo sapiens) (Q96RI1 whole entry, looked up): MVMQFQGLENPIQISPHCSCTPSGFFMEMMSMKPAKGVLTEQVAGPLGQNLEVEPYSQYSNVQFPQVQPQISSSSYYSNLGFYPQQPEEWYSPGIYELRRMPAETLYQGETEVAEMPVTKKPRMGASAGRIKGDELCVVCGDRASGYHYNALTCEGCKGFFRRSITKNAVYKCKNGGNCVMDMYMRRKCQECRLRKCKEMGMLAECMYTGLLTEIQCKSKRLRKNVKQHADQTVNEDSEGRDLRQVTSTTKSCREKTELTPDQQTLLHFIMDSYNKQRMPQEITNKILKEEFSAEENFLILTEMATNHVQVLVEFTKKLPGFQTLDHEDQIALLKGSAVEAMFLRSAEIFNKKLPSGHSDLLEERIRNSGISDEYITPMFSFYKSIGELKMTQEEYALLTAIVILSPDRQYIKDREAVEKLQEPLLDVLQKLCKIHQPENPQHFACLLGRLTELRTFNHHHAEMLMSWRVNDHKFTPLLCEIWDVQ

Row | SMILES | Potency
1 | CCc1cc(C(C)(C)C)c(O)c(C(C)(C)C)c1 | inactive
2 | NCCCCCC(=O)O | inactive
3 | CC(C)(C)NCC(O)COc1ccccc1OCC1CCCO1 (stereo not drawn) | inactive
4 | CCC(=O)/C=C/C1C(C)=CCCC1(C)C (stereo not drawn) | inactive
5 | NC(N)=Nc1nc(CSCC/C(N)=N/S(N)(=O)=O)cs1 | inactive
6 | CC(=O)OCC1=C(C(=O)O)N2C(=O)[C@@H](NC(=O)Cc3cccs3)[C@H]2SC1 | inactive
7 | OCC(CO)N[C@H]1C[C@](O)(CO)[C@@H](O)[C@H](O)[C@H]1O | inactive
8 | CC1COC(=O)O1 (stereo not drawn) | inactive
9 | C=C(C)C1CC=C(C)C(OC(C)=O)C1 (stereo not drawn) | inactive
10 | Cc1scc2c1N(C(=O)CN1CCN(C)CC1)c1ccccc1NC2=O | inactive
11 | O=S(=O)(O)c1ccc2nc(-c3ccccc3)[nH]c2c1 | inactive
12 | CCC[C@H](N[C@@H](C)C(=O)N1[C@H](C(=O)O)C[C@@H]2CCCC[C@@H]21)C(=O)OCC | inactive
13 | CCCCCCCCCCCC[N+](C)(C)C | inactive
14 | Nc1cc(S(=O)(=O)O)cc2cc(S(=O)(=O)O)cc(O)c12 | inactive
15 | CNC1(C)C2CCC(C2)C1(C)C (stereo not drawn) | inactive
16 | CC(=O)O[C@]1(C(C)=O)CC[C@H]2[C@@H]3C[C@H](C)C4=CC(=O)CC[C@]4(C)[C@H]3CC[C@@]21C | inactive
17 | c1ccc2cc3c(ccc4ccccc43)cc2c1 | inactive
18 | Cc1cc(C(C)(C)C)c(O)c(C(C)(C)C)c1 | inactive
